# Assay outcomes from PubChem BioAssay.
# This is one part of a sample in which hits are shown more often than they occur.
# B2AR arrestin ag: ADRB2 beta-arrestin recruitment. Potency, µM (top dose mostly 46.1 µM), actives largely listed as activators. AID 1347077. 44,000 tested, under 10 active. HTLA Tango cells, beta-arrestin recruitment, luciferase luminescence, 18 h. P07550;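 also: potency is read from the fitted curve at half-maximal effect; 0% = DMSO and full agonism = EC100 isoproterenol or metaproterenol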
#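 Tango cells expressing recombinant beta2-AR and beta-arrestin were treated with compounds (up to 46 microM titration) in DMEM with 1% FBS for 18 hr at 37 degrees C. Beta-arrestin recruitment drove tTA-dependent luciferase, read by luminescence; curves were fitted and classed.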
# FH mod: Identification of activators of human fumarate hydratase by quantitative high-throughput screening | Fumarate hydratase, mitochondrial (Homo sapiens), P07954 | FH coupled MDH/diaphorase resazurin fluorescence, 15 min | Potency, µM (series often up to 79.9 µM), without a hit: at the top dose activity change, negative = inhibition, hits mostly inhibitors | 54,000 compounds, 0.22% hits | AID 1347055, 2019; also: potency is read from the fitted curve at half-maximal effect; % is scaled to controls: 0 for no effect and ±100 for the full control effect; the screen sought activators but most active calls are inhibition curves; nearly all actives have a fitted effect of over 45% in size
# Target sequence (P07954 whole entry, looked up): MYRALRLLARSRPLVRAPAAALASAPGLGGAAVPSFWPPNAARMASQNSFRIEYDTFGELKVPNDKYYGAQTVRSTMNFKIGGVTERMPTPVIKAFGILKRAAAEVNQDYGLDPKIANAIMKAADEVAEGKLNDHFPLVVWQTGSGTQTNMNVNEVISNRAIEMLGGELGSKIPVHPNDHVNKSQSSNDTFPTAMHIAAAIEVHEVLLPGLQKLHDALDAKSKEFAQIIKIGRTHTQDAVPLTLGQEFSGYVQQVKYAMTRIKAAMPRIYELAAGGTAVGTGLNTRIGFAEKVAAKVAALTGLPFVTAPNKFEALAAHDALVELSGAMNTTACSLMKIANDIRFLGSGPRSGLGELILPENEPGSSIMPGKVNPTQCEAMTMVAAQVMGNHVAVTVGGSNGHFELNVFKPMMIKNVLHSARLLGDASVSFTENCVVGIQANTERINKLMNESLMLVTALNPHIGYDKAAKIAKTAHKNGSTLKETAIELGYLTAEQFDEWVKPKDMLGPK
# GALK inhibitor: GALK (human) enzyme inhibition | P51570 | recombinant GALK, Kinase-Glo ATP luminescence, 1 h | Potency, µM (titrated, usually from 57.5 µM), for inactives: top-dose activity, negative = inhibition, hits mostly inhibitors | 44,000 tested, under 10 active | AID 1347072;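 also: plate controls were full GALK reaction for no effect and reaction lacking GALK for full effect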
#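 Human GALK (5 nM) was incubated with 35 uM ATP and 100 uM galactose in 20 mM HEPES pH 8.0 with MgCl2, NaCl, DTT and BSA for 1 h at room temperature. Remaining ATP was measured by Kinase-Glo Plus luminescence.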
# PTAP-TSG101 blk: blocks PTAP binding to human TSG101, validation | Fluorescence polarization, FITC-PTAP peptide/Tsg101, 20 min | 44,000 tested, under 10 active | Potency, µM (top dose mostly 115 µM), actives largely listed as inhibitors | Q99816; also: potency is read from the fitted curve at half-maximal effect; 0% is about no effect
#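 The Tsg101 binding domain, at 10 uM final, is mixed with compound and a FITC peptide bearing the PTAP motif (50 nM final). After 20 min at r.t., polarization is measured; actives defined by CRC class, efficacy cut-off 60% inhibition.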
# GALC G270D act: enhancers of human galactocerebrosidase G270D mutant activity in cells; Potency, µM (series often up to 57.5 µM), most hits filed as activators; 145M-Twi-hGALC-G270D cells (Twitcher mouse brain line with human GALC G270D), HMU-beta-Gal fluorescence, 48 h; P54803; 45,000 compounds, 0.1% hits; AID 1159614; also: potency is read from the fitted curve at half-maximal effect; 0% is about no effect; nearly all actives have a fitted effect of over 65% in size
#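 Mutant human GALC (G270D), stably expressed in a Twitcher mouse brain cell line lacking endogenous GALC, is measured in live-treated cells via 6-hexadecanoylamino-4-methylumbelliferyl-β-galactoside hydrolysis (0.1 mM final, pH 5.2) with fluorescent detection.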
# NTMT1 inh: NTMT1 methyltransferase inhibition; Q9BV86; NTMT1 MTase-Glo SAH luminescence, purified enzyme; Potency, µM (highest dose often 114 µM), for the others: top-dose activity change, negative = inhibition, actives largely listed as inhibitors; 59,000 compounds, 2.5% hits; AID 1645870;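 also: potency is read from the fitted curve at half-maximal effect; plate controls were DMSO vehicle for no effect and no enzyme for full effect; nearly all actives have a fitted effect of over 65% in size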
# Sfp qHTS opt: Sfp PPTase inhibition, chemistry optimization | purified Sfp PPTase enzyme activity, qHTS | shares compounds with NTMT1 inh | 230 compounds, 78% hits | AID 540350 | Potency, µM (doses to about 114 µM), for the others: at the highest dose activity change, negative = inhibition, usual class: inhibitors
# Bsub HM489 growth: Sfp PPTase inhibitors: growth inhibition of B. subtilis HM489 | shares compounds with NTMT1 inh | B. subtilis HM489 (acpS-) growth, BacTiter-Glo, 5 h | Potency, µM (top dose mostly 114 µM), for inactives: at the highest dose activity change, negative = inhibition, actives largely listed as inhibitors | 220 compounds, 50% hits | AID 540353
# Sfp gel opt: inhibitors of Bacillus subtilis Sfp PPTase, gel-based followup | shares compounds with NTMT1 inh | purified Sfp PPTase, gel-based product detection | Potency, µM (titrated, usually from 250 µM), inactives show at the highest dose activity change, negative = inhibition, hits mostly inhibitors | 220 compounds, 54% hits | AID 540355
# Sfp inh gel: Sfp phosphopantetheinyl transferase inhibition, gel detection; shares compounds with NTMT1 inh; purified Sfp PPTase, gel-based product detection; Potency, µM (titrated, usually from 250 µM), for inactives: at the highest dose activity change, negative = inhibition, hits mostly inhibitors; 45 compounds, 90% hits
# Sfp SAR2: inhibitors of Bacillus subtilis Sfp PPTase, SAR round 2; 230 compounds, 87% hits; AID 602370; Potency, µM (series often up to 57.1 µM), for inactives: top-dose activity change, negative = inhibition, most hits filed as inhibitors; purified Sfp enzyme, PPTase activity, qHTS; shares compounds with NTMT1 inh
# hGST A1-1 inh: counter-screen for Sfp PPTase inhibitors: hGST A1-1 inhibition | hGST A1-1 enzyme activity counter-screen, qHTS | shares compounds with NTMT1 inh | Potency, µM (series often up to 114 µM), inactives show at the top dose activity change, negative = inhibition, usual class: inhibitors | 55 tested, under 10 active
# HSD17B4 counter: inhibits human HSD17B4, off-target for HPGD inhibitors; AID 743187; Potency, µM (titrated, usually from 57.1 µM), for inactives: at the top dose activity change, negative = inhibition, hits mostly inhibitors; shares compounds with NTMT1 inh; 230 compounds, 10% hits; purified HSD17B4, estradiol/NAD+, NADH fluorescence
# ALDH1A1 counter: counter-screen for HPGD inhibitors: human ALDH1A1 inhibition | Potency, µM (highest dose often 57.1 µM), for the others: at the top dose activity change, negative = inhibition, hits mostly inhibitors | shares compounds with NTMT1 inh | 230 compounds, 93% hits | recombinant ALDH1A1, NADH fluorescence, propionaldehyde/NAD+
# NNMT inh: blocks human NNMT methyltransferase | shares compounds with NTMT1 inh | NNMT MTase-Glo luminescence, SAH detection | Potency, µM (doses to about 57.1 µM), inactives show top-dose activity, negative = inhibition, most hits filed as inhibitors | 120 compounds, 10% hits | AID 1645878
# * hit, by the source's call; i = inactive; ? = inconclusive; nt = no result given; [ ] = remark or other dose. Calls follow the shape of the dose curve; as a rule, active = well fitted curve in the direction sought with a large enough effect; inconclusive = small, poorly fitted or top-dose-only effect, or another doubt; inactive = no such curve, though single readings can be large; an effect the other way counts as inactive or inconclusive.
SMILES,B2AR arrestin ag,FH mod,GALK inhibitor,PTAP-TSG101 blk,GALC G270D act,NTMT1 inh,others
Cc1ccnc(NC(=S)N2CCN(c3ccc(N)cc3)CC2)c1,nt,nt,nt,nt,nt,?,Sfp qHTS opt=?;Bsub HM489 growth=?;Sfp gel opt=-46.0%;Sfp SAR2=10.2µM*;HSD17B4 counter=?;ALDH1A1 counter=9.61µM*
Nc1cccc2c1CN([C@H]1CCC(=O)NC1=O)C2=O,nt,nt,nt,nt,nt,11.6%,
CCC(C(=O)Nc1cccc(C#N)c1)n1c(=O)c(-c2ccccc2NC(C)=O)nc2ccccc21 (stereo unspecified),i,?,2.7%,i,i,3.7%,
FC(F)(F)c1cccc(N2CCN(C(=S)Nc3ncnc4ccccc34)CC2)c1,nt,nt,nt,nt,nt,?,Sfp qHTS opt=?;Bsub HM489 growth=5.91µM*;Sfp gel opt=?;Sfp SAR2=9.13µM*;HSD17B4 counter=?;ALDH1A1 counter=6.81µM*
CC(C)c1cc2c(c(O)c1O)[C@@]13CCCC(C)(C)C1[C@@H](O)[C@@H]2OC3=O (stereo partly specified),nt,-8.8%[53.3 µM],nt,nt,nt,?,NNMT inh=-10.4%[38.3 µM]
COC(=O)C1=CO[C@@H](O[C@@H]2O[C@H](CO[C@@H]3O[C@H](COC(=O)/C=C/c4cc(OC)c(O)c(OC)c4)[C@@H](O)[C@H](O)[C@H]3O)[C@@H](O)[C@H](O)[C@H]2O)[C@@H]2C(CO)=CC[C@H]12,nt,0.7%[20.6 µM],nt,nt,nt,7.4%[12.6 µM],
COc1ccc(-c2cnc3ccc(NCc4ccc(S(N)(=O)=O)cc4)nn23)cc1OC,nt,-7.5%,nt,nt,nt,?,
CN(CCO)C1CCN(c2ccc(Nc3ncc4c5ccnc(F)c5n(C5CCCC5)c4n3)nc2)CC1,nt,0.4%[53.3 µM],nt,nt,nt,?,
COc1ccc(-c2cc3c(C)nc(N)nc3n(C3CCC(OCCO)CC3)c2=O)cn1 (stereo unspecified),nt,0.8%,nt,nt,nt,-0.4%,NNMT inh=?
